Test results as given in the supplement of paper PMC9950053.
Where a name gives a salt, the structure may show the parent alone.

Test system: Danio rerio larvae (5 dpf)
Experiment: 1-h baseline activity (% time moving, periods 1-6) minus DMSO control (percentage points); higher = more locomotor activity than DMSO larvae
Conditions: 10 µM; exposure time: 3 h pre-incubation + 3 h imaging
Procedure: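 Wild-type 5 dpf zebrafish larvae (n=48 per drug, 96-well plates, 28.5 °C) were exposed to Tocris FDA-approved library compounds at 10 µM (0.1% DMSO) for 3 h before and 3 h during imaging. Images were taken every 6 s during visual (moving coloured lines) and acoustic stimuli, and larvae were tracked with the DeepLabCut-based Z-LaP Tracker. Each behavioural measure is the treated-group mean minus the DMSO vehicle control mean (n=844), in percentage points. This mapping covers compounds with 4-character plate codes.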

| SMILES | 1-h baseline activity |
| --- | --- |
| CC(C)c1ccc2oc3nc(N)c(C(=O)O)cc3c(=O)c2c1 [Amlexanox] | 5.8 |
| C[C@]12CC[C@@H]3c4ccc(O)cc4C[C@@H](CCCCCCCCC[S+]([O-])CCCC(F)(F)C(F)(F)F)[C@H]3[C@@H]1CC[C@@H]2O (stereo not given in full) | 8.32 |
| CS(=O)(=O)CCNCc1ccc(-c2ccc3ncnc(Nc4ccc(OCc5cccc(F)c5)c(Cl)c4)c3c2)o1 [Lapatinib] | -5.01 |
| C#C[C@]1(O)CC[C@H]2[C@@H]3CCC4=CC(=O)CC[C@@H]4[C@H]3CC[C@@]21CC [Levonorgestrel] | -8.79 |
| CC#C[C@]1(O)CC[C@H]2[C@@H]3CCC4=CC(=O)CCC4=C3[C@@H](c3ccc(N(C)C)cc3)C[C@@]21C [Mifepristone] | -3.83 |
| Cc1ccc(-c2cc(C(F)(F)F)nn2-c2ccc(S(N)(=O)=O)cc2)cc1 [Celecoxib] | -5.62 |
| O=C(O[C@@H]1C[C@@H]2C[C@H]3C[C@H](C1)N2CC3=O)c1c[nH]c2ccccc12 [Dolasetron mesylate] | -3.58 |
| COc1ccccc1OCCNCC(O)COc1cccc2[nH]c3ccccc3c12 (stereo not given) [Carvedilol] | -12.4 |
| O=c1[nH]c(=O)n([C@H]2C[C@H](O)[C@@H](CO)O2)cc1C(F)(F)F [Trifluorothymidine] | 0.518 |
| COC(=O)C1=C(C)NC(C)=C(C(=O)OC(C)C)C1c1cccc2nonc12 (stereo not given) [Isradipine] | -3.08 |
| CC(C)N(CCCCOCC(=O)NS(C)(=O)=O)c1cnc(-c2ccccc2)c(-c2ccccc2)n1 [Selexipag] | 1.65 |
| Cc1nc(-c2ccc(OCC(C)C)c(C#N)c2)sc1C(=O)O [Febuxostat] | -2.75 |
| Cc1nnc(C(C)C)n1C1C[C@H]2CC[C@@H](C1)N2CC[C@H](NC(=O)C1CCC(F)(F)CC1)c1ccccc1 (stereo in doubt) [Maraviroc] | -3.33 |
| CCOC(=O)C1=C(COCCN)NC(C)=C(C(=O)OC)C1c1ccccc1Cl (stereo not given) [Amlodipine besylate] | 0.364 |
| Clc1ccccc1C(c1ccccc1)(c1ccccc1)n1ccnc1 [Clotrimazole] | -22.9 |
| C[C@H](Cc1cc2c(c(C(N)=O)c1)N(CCCO)CC2)NCCOc1ccccc1OCC(F)(F)F [Silodosin] | -3.52 |
| CCOC(=O)C1=C(C)NC(C)=C(C(=O)OC)C1c1cccc(Cl)c1Cl (stereo not given) [Felodipine] | -15.3 |
| CO[C@H]1/C=C/O[C@@]2(C)Oc3c(C)c(O)c4c(O)c(c5c(nc6cc(C)ccn65)c4c3C2=O)NC(=O)/C(C)=C\C=C\[C@H](C)[C@H](O)[C@@H](C)[C@@H](O)[C@@H](C)[C@H](OC(C)=O)[C@@H]1C [Rifaximin] | -1.58 |
| CN1CCN(CCCN2c3ccccc3Sc3ccc(Cl)cc32)CC1 [Prochlorperazine dimaleate] | 4.26 |
| CCCN(CCc1cccs1)[C@H]1CCc2c(O)cccc2C1 [Rotigotine hydrochloride] | -27 |

| SMILES | 1-h baseline activity |
| --- | --- |
| O=C(O)CCCc1ccccc1 [Sodium 4-Phenylbutyrate] | 0.969 |
| Cn1nnc2c(C(N)=O)ncn2c1=O [Temozolomide] | 5.97 |
| Nc1nc(F)nc2c1ncn2[C@@H]1O[C@H](CO)[C@@H](O)[C@@H]1O [Fludarabine] | 4.33 |
| CN(C)CCC[C@@]1(c2ccc(F)cc2)OCc2cc(C#N)ccc21 [Escitalopram oxalate] | -24.4 |
| Cc1nc(Nc2ncc(C(=O)Nc3c(C)cccc3Cl)s2)cc(N2CCN(CCO)CC2)n1 [Dasatinib] | -12.5 |
| Brc1c(NC2=NCCN2)ccc2nccnc12 | -17.8 |
| CC/C(=C(\c1ccccc1)c1ccc(OCCN(C)C)cc1)c1ccccc1 [Tamoxifen citrate] | 26.3 |
| O=C(NCC1CCCCN1)c1cc(OCC(F)(F)F)ccc1OCC(F)(F)F (stereo not given) [Flecainide acetate] | -0.107 |
| Cc1cc(C2CCCCC2)n(O)c(=O)c1 [Ciclopirox] | -1.84 |
| CCOC(=O)N1CCC(=C2c3ccc(Cl)cc3CCc3cccnc32)CC1 [Loratidine] | -19.4 |
| CC(C)(C#N)c1cc(Cn2cncn2)cc(C(C)(C)C#N)c1 [Anastrozole] | 1.59 |
| COc1ccc(-c2ccc3cc(C(=O)O)ccc3c2)cc1C12CC3CC(CC(C3)C1)C2 [Adapalene] | -1.21 |
| CCOc1cc(CC(=O)N[C@@H](CC(C)C)c2ccccc2N2CCCCC2)ccc1C(=O)O [Repaglinide] | 4.99 |
| C=CC(=O)N1CCC[C@@H](n2nc(-c3ccc(Oc4ccccc4)cc3)c3c(N)ncnc32)C1 [Ibrutinib] | -7.48 |
| O=C(O)c1cc(/N=N/c2ccc(S(=O)(=O)Nc3ccccn3)cc2)ccc1O [Sulfasalazine] | 12.5 |
| CCCCCOC(=O)Nc1nc(=O)n([C@@H]2O[C@H](C)[C@@H](O)[C@H]2O)cc1F [Capecitabine] | 6.82 |
| O=C(Nc1c(Cl)cncc1Cl)c1ccc(OC(F)F)c(OCC2CC2)c1 [Roflumilast] | -15.9 |
| O=C1CCc2cc(OCCCCc3nnnn3C3CCCCC3)ccc2N1 [Cilostazol] | 10 |
| COc1c(C)c2c(c(O)c1C/C=C(\C)CCC(=O)O)C(=O)OC2 [Mycophenolic acid] | 1.89 |
| CC(C)c1nc(N(C)S(C)(=O)=O)nc(-c2ccc(F)cc2)c1/C=C/[C@@H](O)C[C@@H](O)CC(=O)O [Rosuvastatin calcium] | 2.58 |
